89 compounds from PubChem BioAssay AID652039 (The Scripps Research Institute Molecular Screening Center, 2013) can be followed below.

Structures are written as SMILES. Hit rate of the full screen: of about 370,000 compounds, about 3,300 (0.89%) were called active.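 Rule for the calls: active = activation above the mean of all tested compounds plus 3 SD, computed per campaign excluding outliers beyond control limits (cut at about 13% in these data); inactive = the rest.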 What follows is part of a selection rich in actives, with near analogues and random picks from the rest.

The target in this test is Kallikrein-7 (Homo sapiens) (UniProt P49862). As to the kind of experiment: proKLK7 zymogen activators, primary screen, biochemical, fluorescence intensity (AID 652039). Conditions: purified proKLK7, EDANS-DABCYL substrate fluorescence; at 7 µM; hits give high values; 100% is mature enzyme control, 0% vehicle.
Chain of Kallikrein-7 (Homo sapiens) (P49862 whole entry, looked up): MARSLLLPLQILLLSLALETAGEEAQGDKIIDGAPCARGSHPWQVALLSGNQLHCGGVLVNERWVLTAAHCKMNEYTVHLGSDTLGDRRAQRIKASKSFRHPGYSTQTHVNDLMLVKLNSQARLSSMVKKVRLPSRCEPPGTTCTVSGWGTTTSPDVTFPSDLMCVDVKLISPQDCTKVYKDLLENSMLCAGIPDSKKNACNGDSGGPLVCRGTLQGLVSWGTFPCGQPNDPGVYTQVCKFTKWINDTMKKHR
On to `CCc1cc(=O)oc2cc(C)cc(OCC(=O)N3CCC[C@@H]3C(=O)O)c12`, for which the activation is 2.84% (inactive).
The figure for `CC(=O)Nc1cncc(-c2ccccc2CO)n1` is -0.16% (inactive).
For the compound `Cc1cc(OCC(=O)NCC(O)c2ccccc2)c2c(C)c(C)c(=O)oc2c1` (centres undefined), the activation was 0.58% (inactive).
Take `C/C(=N\NC(=O)CNc1cccc2ccccc12)c1ccc(Br)s1`: the activation is 2.95% (inactive).
For `C#CCNC(=O)C[C@H]1C[C@@]2(C(=O)OC)C(=C[C@H](C(C)C)O[C@@H]2C2CC2)N(Cc2ccco2)C1=O` the value was 0.24% (inactive).
As for `O=C(CN1CCCc2ccccc21)NCc1ccc(F)cc1`, the activation was -0.07% (inactive).
For the compound `CC(CCN1CCC(C(O)(c2ccccc2)c2ccccc2)CC1)Oc1ccc(Cl)cc1` (centres undefined), the activation is -0.05% (inactive).
For `CC1(C)Oc2ccc3ccc(=O)oc3c2/C(=N/O)C1=O` the value was 206% (active).
In the case of `CC(=O)C[C@@H]1OC[C@H](C)N1S(=O)(=O)c1ccc(C)cc1`, the activation is -0.26% (inactive).
For `COC(=O)C1=C(C(=O)c2ccc(C)cc2)C(c2ccccc2)n2nnnc2N1` (centres undefined) the value was -0.19% (inactive); for `COc1ccc(C(=O)OCCN2CCN(C3CN(Cc4cn(Cc5ccccc5F)nn4)S(=O)(=O)C3)CC2)cc1OC` (centres undefined), 0% (inactive).
The figure for `CC(=O)OCCN1CCCC12CCC(c1ccccc1)CC2` (centres undefined) is -0.5% (inactive).
For `CCOC(=O)C1(Cc2ccccc2)CCN(Cc2cn(C(C)=O)c3ccccc23)CC1` the value was 0.56% (inactive); for `CCCc1cc(=O)oc2c(C)c(O)c(CN3CCCCC3)cc12`, 58.8% (active); for `O=C(CSc1nc2ccccc2nc1N1CCCCC1)N1CCN(S(=O)(=O)c2cccc([N+](=O)[O-])c2)CC1`, 0.08% (inactive).
`CCOC(=O)COc1cc(OCC(=O)OCC)c2c(=O)cc(-c3ccccc3)oc2c1`: the activation was 13.1% (active).
For `COc1ccc(C(=O)COC(=O)c2ccc3ccccc3n2)cc1`, the activation is 0.19% (inactive).
Turning to `CCOC(=O)[C@]12CCCC3=C1N(CCC3)C(=O)[C@@H](CC(=O)N1CCSCC1)C2`, the activation is -0.2% (inactive).
The figure for `CCOC(OCC)c1ccc(/C=C\c2nccc(N)n2)cc1` is 47.7% (active); for `COc1ccc(C2CC=C(C(=O)O)C(c3ccccc3F)N2S(=O)(=O)c2ccc(C)cc2)cc1OC` (centres undefined) it is 0.12% (inactive).
In the case of `Cc1c(C(C)c2ccccc2O)[nH]c2ccccc12` (centres undefined), the activation is 0.01% (inactive).
For `Cc1cc(C)nc(Nc2n[nH]c(-c3ccccc3N)n2)n1` the value was 6.37% (inactive); for `COCCCn1c(C(=O)NC2CCCCC2)cc2c(=O)n3cccc(C)c3nc21`, -0.55% (inactive); for `COc1cc(/C=N/N=C(\N)c2nonc2N)cc(OC)c1OC`, 0.13% (inactive).
`COc1ccc2nc(Nc3nc4cc5c(cc4s3)OCCO5)sc2c1`: the activation is 17.3% (active).
`COCc1cc(=O)oc2cc(NS(=O)(=O)c3ccc(C)cc3)ccc12`: the activation is 15.2% (active).
For `CCN(CC(=O)Nc1c(F)cccc1F)C(=O)c1cnc(C)cn1` the value was -0.38% (inactive).
With `C#CCCN([C@H](C(=O)OC)C(C)C)S(=O)(=O)c1ccc(F)cc1Br`, the activation was -0.16% (inactive).
For `COc1cccc(N2CCN(CC(=O)N(C)Cc3ccc(F)cc3)CC2)c1` the value was 0.13% (inactive).
With `CCOc1ccccc1NC(=O)NC1CCCCCCC1`, the activation was 0.05% (inactive).
The figure for `CCC(c1ccc(NC(=O)OC(C)(C)C)cc1)c1cc(OC)cc(OC)c1` (centres undefined) is 1.16% (inactive); for `O=C(O)c1ccc2c3c(cccc13)C(=O)N(OS(=O)(=O)c1ccccc1)C2=O` it is 105% (active); for `COc1ccc(-n2c(SCC(=O)OC(C)C)nnc2-c2ccccn2)cc1` it is -0.5% (inactive).
The figure for `N#Cc1ccc(OC[C@@H](O)CN2CCC(C(O)(c3ccccc3)c3ccccc3)CC2)c(F)c1` is 0.5% (inactive); for `COc1cccc(NC(=O)CN(C)C(=O)Cc2ccc(Cl)cc2Cl)c1` it is -0.14% (inactive).
The figure for `Cn1c(=O)c2cc(NC(=O)NCCc3cccs3)ccc2n1Cc1cccc(C(F)(F)F)c1` is -1.5% (inactive); for `Cc1cccc(N(C)C(=O)c2cc3c(=O)[nH]c4ccc(C)cc4c3s2)c1` it is -0.34% (inactive); for `O=C(c1cc(-c2ccco2)nc2ccccc12)N(Cc1nnc(-c2ccc(Cl)cc2)o1)C1CC1` it is -60.5% (inactive).
In the case of `CC(C)CNS(=O)(=O)CC1NCCc2ccccc21` (centres undefined), the activation was -0.37% (inactive).
The figure for `O=C(NCc1cccnc1)c1ccc2nc([C@@H]3O[C@H](CO)[C@H](O)[C@H](O)[C@H]3O)[nH]c2c1` is -0.29% (inactive); for `COc1ccccc1NC(=O)C(C)OC(=O)c1ccc(-n2cnnn2)cc1` (centres undefined) it is -0.16% (inactive); for `COc1cccc(C(=O)Nc2cc3c(cc2Br)OCCCO3)c1` it is -0.41% (inactive).
On to `COc1ccccc1C(=O)NC1CCCCN(C(C)C)C1=O` (centres undefined), for which the activation was 0.9% (inactive).
The figure for `Cc1cc2c(nc1C)CCCN2C` is 38.3% (active).
The figure for `Cc1ccc(CSc2nnc(SCC(=O)NN=Cc3cc(Br)ccc3F)s2)cc1` is -0.39% (inactive); for `CCOc1c2ccc(C(=O)NCc3ccc4c(c3)OCO4)cc2nn1C` it is 16.6% (active).
The figure for `O=C(C1CCCN1S(=O)(=O)c1ccccc1)N1CCc2ccccc2C1` (centres undefined) is -0.08% (inactive); for `O=C1c2ccccc2NC(c2ccccn2)N1NS(=O)(=O)c1ccccc1` (centres undefined) it is 10.7% (inactive); for `COc1cc(C(=O)N2CCN(C)CC2)cc(OC)c1OC` it is -0.27% (inactive).
As for `O=C(OC12CCCN(C1)/C(=C/c1ccccc1)C2)c1ccco1` (centres undefined), the activation is 0.07% (inactive).
Turning to `COc1ccc(-n2c(SCC(=O)Nc3ccc(C)c(Cl)c3)nc3ccccc3c2=O)cc1`, the activation was -0.5% (inactive).
For `COc1ccc(-c2cc3ccc(OCc4nn[nH]n4)cc3oc2=O)cc1` the value was 75.6% (active); for `Cc1cc(=O)oc2c(C)c(OCC(=O)NCCN3CCOCC3)ccc12`, -0.44% (inactive).
Regarding `CCC(=O)Nc1c(S(=O)(=O)c2ccccc2)c2nc3ccccc3nc2n1Cc1ccccc1`, the activation is -55% (inactive).
The figure for `Cc1coc2c1c(C)cc1oc(=O)c(CC(=O)NCC(=O)N[C@H](C(=O)O)C(C)C)c(C)c12` is 21.3% (active).
The figure for `COc1ccc2c(c1)CCc1c(C(=O)N3CCCC3)noc1-2` is 0.01% (inactive); for `Cc1oc2nc(SCC(=O)Nc3ccc(S(N)(=O)=O)cc3)nc(NC(=O)c3ccccc3)c2c1C` it is 16.3% (active).
For `O=C1CC[C@@H](COc2ccc3[nH]cc(-c4ccccc4)c3c2-c2ccccc2)N1` the value was -1.38% (inactive).
Consider `NC(N)=Nc1nc2ccc(Br)cc2c(=O)[nH]1`, for which the activation is -0.15% (inactive).
For `COc1ccc(CN(CCN2CCOCC2)C(=O)c2ccc(C)cc2)cc1OC` the value was 0.42% (inactive); for `COC(=O)[C@]12C[C@H](CC(=O)NCc3ccccc3)C(=O)N(CCC3=CCCCC3)C1=C[C@H](C(C)C)O[C@@H]2C1CC1`, 0.56% (inactive).
The figure for `CC(=O)NN1C(=O)c2ccccc2NC1c1ccccc1` (centres undefined) is 15.6% (active); for `CCOC(=O)[C@]12CCCCC/C=C\1N(Cc1ccc(OC)cc1)C(=O)[C@H]2CC(=O)NCc1ccc(C)o1` it is 0.76% (inactive).
Take `O=C(/C=C/c1ccc2c(c1)OCCO2)c1ccc(O)cc1`: the activation was 17.6% (active).
For `COCCCNC(=O)/C(C#N)=C/c1c(N2CCCCCC2)nc2ccccn2c1=O` the value was 8.31% (inactive); for `COC(=O)[C@]12C[C@H](CC(=O)NCCc3ccccc3OC)C(=O)N(Cc3ccco3)C1=C[C@H](C(C)C)O[C@@H]2C1CC1`, 0.66% (inactive); for `Cc1cccc(OCCNC(=O)CSc2ccc(C(F)(F)F)cc2[N+](=O)[O-])c1`, 0.55% (inactive).
The figure for `CCC(c1nnnn1Cc1ccco1)N(CCc1ccccc1)Cc1cc2ccc(OC)cc2[nH]c1=O` (centres undefined) is 21.6% (active).
`O=C(c1cccc(C(F)(F)F)c1)N1CC[C@H]2[C@H](CCCN2Cc2cc(F)cc(F)c2)C1`: the activation was 0.19% (inactive).
For `CCOC(CNC(=O)C(=O)NCC(c1ccco1)N1CCN(c2ccc(OC)cc2)CC1)OCC` (centres undefined) the value was -0.14% (inactive); for `COCCCn1c(-c2cccs2)nc2nc3ccccc3nc21`, 22.9% (active).
The figure for `COc1ccccc1NC(=O)C1=C(C)Nc2nnnn2C1c1cccc(Br)c1` (centres undefined) is 0.58% (inactive).
For `COc1cc(/C=C/C(=O)OCC(=O)N2CCOCC2)ccc1OCC#N` the value was 3.33% (inactive); for `COC(=O)C[C@@H]1CC[C@@H]2[C@@H](COc3ccc(NC(=O)Nc4ccc(F)c(F)c4)cc3C(=O)N2C)O1`, 0.06% (inactive).
For `COc1ccc(N2CCN(CCNS(=O)(=O)c3ccc([N+](=O)[O-])cc3)CC2)cc1`, the activation is -0.14% (inactive).
On to `Cc1ccc(Cn2c(C)c3cnn(CC(=O)NCCN4CCOCC4)c(=O)c3c2C)cc1`, for which the activation was 0% (inactive).
`CC1CCCN(c2cccc3c2S(=O)(=O)N(Cc2ccc(F)cc2)[C@@H](C)[C@H](c2ccccc2)O3)C1` (some centres undefined): the activation was -0.65% (inactive).
The figure for `Cc1ccccc1NC(=O)Cn1c(=O)n(CC2CCCO2)c(=O)c2ccccc21` (centres undefined) is 0.23% (inactive); for `Cc1cc(=O)[nH]c(SCC(=O)Nc2ccc(Cl)cc2C)n1` it is -0.02% (inactive).
Turning to `CN1CCCc2nc(-c3ccccc3)ccc21`, the activation is 7.88% (inactive).
The figure for `Cc1cccn2c(=O)c3cc(C(=O)NCCN4CCOCC4)c(=N)n(Cc4cccnc4)c3nc12` is 32.9% (active).
The figure for `Cc1ccccc1NC(=O)Cn1nnc(-c2ccccc2F)n1` is -0.28% (inactive); for `COc1cccc(/C=C/C(=O)Nc2ccc3c(c2)OCCO3)c1` it is -0.23% (inactive).
The figure for `COC(=O)[C@@]12CCCCC=C1N(CCc1ccc(Cl)cc1)C(=O)[C@H]2CC(=O)NCc1ccc(OC)c(OC)c1` is -0.01% (inactive); for `CC1CC(C)CN(S(=O)(=O)c2cccc(C(=O)N3C(=O)c4cccc(N)c4C3=O)c2)C1` (centres undefined) it is 20.5% (active); for `COCc1cc(C)nc(SCC(=O)Nc2cccc(C)c2)c1C#N` it is 0.51% (inactive).
Consider `Cc1ccsc1-c1cc(C(=O)O)c2c(ccc3ccccc32)n1`, for which the activation is 12.6% (active).
For `CC(C)c1ccc(C(=O)OC2CCOC2=O)cc1` (centres undefined) the value was -0.06% (inactive); for `CC(C)(C)c1ccc(CSc2nnc(-c3cccs3)o2)cc1`, -0.23% (inactive).
